# Only a selection was taken, and the strongest signals are over-represented in it overall.
# B1: Actd5 (Actinidia), P84527 (protein)
# chain: ISSCNGPCRDLNDCDGQLICIKGKCNDDPQVGTHICRGTTHSHQPGGCKPSGTLTCRGKSYPTYDCSPPVTSSTPAKLTNNDFSEGGDDGGPSECDESYHNNNERIVALSTGWYNGGSRCGKMIRITASNGKSVSAKVVDECDSRHGCDKEHAGQPPCRNNIVDGSNAVWSALGLDKNVGVVDITWSMA
# Assays:
# Test in all cases: glycan array binding signal (z-score within array); higher = stronger binding
# Details in all cases: glycan notation: IUPAC condensed, linker removed
# Fuc(a1-2)Gal(b1-4)Glc = biological target: Fuc(a1-2)Gal(b1-4)Glc
# Method in brief: (§1)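 Glycan array data came from 3228 arrays in the Consortium for Functional Glycomics database, and only arrays with an available protein sequence were kept. Glycan names were put into IUPAC-condensed notation, and columns mapping to the same glycan were averaged. The binding signal is a within-array Z-score, averaged across arrays of one protein sequence run at different concentrations or buffers and across linkers. A negative Z-score can be read as non-binding.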
# [1] = biological target: Fuc(a1-2)[GalNAc(a1-3)]Gal(b1-3)GalNAc(b1-3)Gal(a1-4)Gal(b1-4)Glc
# Method in brief: as §1
# [2] = biological target: Fuc(a1-2)[GalNAc(a1-3)]Gal(b1-3)GlcNAc(b1-2)Man(a1-3)[Fuc(a1-2)[GalNAc(a1-3)]Gal(b1-3)GlcNAc(b1-2)Man(a1-6)]Man(b1-4)GlcNAc(b1-4)GlcNAc
# Method in brief: as §1
# [3] = biological target: Fuc(a1-2)[GalNAc(a1-3)]Gal(b1-3)GlcNAc(b1-2)Man(a1-3)[Fuc(a1-2)[GalNAc(a1-3)]Gal(b1-3)GlcNAc(b1-2)Man(a1-6)]Man(b1-4)GlcNAc(b1-4)[Fuc(a1-6)]GlcNAc
# Method in brief: as §1
# [4] = biological target: Fuc(a1-2)[GalNAc(a1-3)]Gal(b1-4)GlcNAc(b1-6)GalNAc
# Method in brief: as §1
# Fuc(a1-3)GlcNAc = biological target: Fuc(a1-3)GlcNAc
# Method in brief: as §1
# [5] = biological target: Fuc(a1-3)[Gal(b1-4)]GlcNAc(b1-3)Gal(b1-4)[Fuc(a1-3)]GlcNAc(b1-3)Gal(b1-4)[Fuc(a1-3)]GlcNAc
# Method in brief: as §1
# [6] = biological target: Fuc(a1-3)[Gal(b1-4)]GlcNAc6S
# Method in brief: as §1
# [7] = biological target: Fuc(a1-3)[GalNAc(b1-4)]GlcNAc6S
# Method in brief: as §1
# Gal(a1-3)Gal = biological target: Gal(a1-3)Gal
# Method in brief: as §1
# Gal(a1-3)Gal(b1-4)GlcNAc = biological target: Gal(a1-3)Gal(b1-4)GlcNAc
# Method in brief: as §1
# [8] = biological target: Gal(a1-3)Gal(b1-4)[Fuc(a1-3)]GlcNAc(b1-2)Man(a1-3)[Gal(a1-3)Gal(b1-4)[Fuc(a1-3)]GlcNAc(b1-2)Man(a1-6)]Man(b1-4)GlcNAc(b1-4)GlcNAc
# Method in brief: as §1
# [9] = biological target: Gal(b1-3)GalNAc(a1-3)[Fuc(a1-2)]Gal(b1-4)Glc
# Method in brief: as §1
# [10] = biological target: Gal(b1-3)GlcNAc(b1-6)GalNAc
# Method in brief: as §1
# [11] = biological target: Gal(b1-3)[GlcNAc(b1-6)]GalNAc
# Method in brief: as §1
# [12] = biological target: Gal(b1-3)[Neu5Ac(a2-6)]GalNAc
# Method in brief: as §1
# [13] = biological target: Gal(b1-4)GlcNAc(a1-6)Gal(b1-4)GlcNAc
# Method in brief: as §1
# [14] = biological target: Gal(b1-4)GlcNAc(b1-2)[Gal(b1-4)GlcNAc(b1-4)]Man(a1-3)[Gal(b1-4)GlcNAc(b1-2)Man(a1-6)]Man(b1-4)GlcNAc(b1-4)GlcNAc
# Method in brief: as §1
# [15] = biological target: Gal(b1-4)GlcNAc(b1-2)[Gal(b1-4)GlcNAc(b1-6)]Man(a1-6)[GlcNAc(b1-4)][Gal(b1-4)GlcNAc(b1-2)Man(a1-3)]Man(b1-4)GlcNAc(b1-4)GlcNAc
# Method in brief: as §1
# [16] = biological target: Gal(b1-4)GlcNAc(b1-3)Gal(b1-3)GlcNAc
# Method in brief: as §1
# [17] = biological target: Gal(b1-4)GlcNAc(b1-3)Gal(b1-4)GlcNAc(b1-2)Man(a1-3)[Gal(b1-4)GlcNAc(b1-3)Gal(b1-4)GlcNAc(b1-2)Man(a1-6)]Man(b1-4)GlcNAc(b1-4)GlcNAc
# Method in brief: as §1
# [18] = biological target: Gal(b1-4)GlcNAc(b1-3)Gal(b1-4)GlcNAc(b1-3)Gal(b1-4)GlcNAc(b1-3)Gal(b1-4)GlcNAc(b1-3)Gal(b1-4)GlcNAc(b1-2)[Gal(b1-4)GlcNAc(b1-3)Gal(b1-4)GlcNAc(b1-3)Gal(b1-4)GlcNAc(b1-3)Gal(b1-4)GlcNAc(b1-3)Gal(b1-4)GlcNAc(b1-6)]Man(a1-6)[Gal(b1-4)GlcNAc(b1-3)Gal(b1-4)GlcNAc(b1-3)Gal(b1-4)GlcNAc(b1-3)Gal(b1-4)GlcNAc(b1-3)Gal(b1-4)GlcNAc(b1-2)Man(a1-3)]Man(b1-4)GlcNAc(b1-4)[Fuc(a1-6)]GlcNAc
# Method in brief: as §1
# [19] = biological target: Gal(b1-4)GlcNAc(b1-3)Gal(b1-4)GlcNAc(b1-3)GalNAc
# Method in brief: as §1
# [20] = biological target: Gal(b1-4)GlcNAc(b1-3)Gal(b1-4)GlcNAc(b1-3)[Gal(b1-4)GlcNAc(b1-3)Gal(b1-4)GlcNAc(b1-6)]GalNAc
# Method in brief: as §1
# [21] = biological target: Gal(b1-4)GlcNAc(b1-6)[Gal(b1-4)GlcNAc(b1-3)]GalNAc
# Method in brief: as §1
# Gal(b1-4)GlcNAc6P = biological target: Gal(b1-4)GlcNAc6P
# Method in brief: as §1
# [22] = biological target: Gal3S(b1-4)[Fuc(a1-3)]GlcNAc
# Method in brief: as §1
# Gal3S6S(b1-4)GlcNAc = biological target: Gal3S6S(b1-4)GlcNAc
# Method in brief: as §1
# GalNAc(b1-4)GlcNAc6S = biological target: GalNAc(b1-4)GlcNAc6S
# Method in brief: as §1
# GalNAc4S6S(b1-4)GlcNAc = biological target: GalNAc4S6S(b1-4)GlcNAc
# Method in brief: as §1
binder,measurement,setting,value
B1,glycan array binding signal (z-score),Fuc(a1-2)Gal(b1-4)Glc,-1.21
same,glycan array binding signal (z-score),[1],-0.038
same,glycan array binding signal (z-score),[2],0.017
same,glycan array binding signal (z-score),[3],1.21
same,glycan array binding signal (z-score),[4],-0.865
same,glycan array binding signal (z-score),Fuc(a1-3)GlcNAc,-0.676
same,glycan array binding signal (z-score),[5],-0.828
same,glycan array binding signal (z-score),[6],0.273
same,glycan array binding signal (z-score),[7],-1.21
same,glycan array binding signal (z-score),Gal(a1-3)Gal,-0.145
same,glycan array binding signal (z-score),Gal(a1-3)Gal(b1-4)GlcNAc,0.17
same,glycan array binding signal (z-score),[8],2.94
same,glycan array binding signal (z-score),[9],-0.318
same,glycan array binding signal (z-score),[10],-0.821
same,glycan array binding signal (z-score),[11],-0.2
same,glycan array binding signal (z-score),[12],-1.12
same,glycan array binding signal (z-score),[13],-0.614
same,glycan array binding signal (z-score),[14],0.256
same,glycan array binding signal (z-score),[15],0
same,glycan array binding signal (z-score),[16],-0.59
same,glycan array binding signal (z-score),[17],3.9
same,glycan array binding signal (z-score),[18],0.644
same,glycan array binding signal (z-score),[19],2.99
same,glycan array binding signal (z-score),[20],2.99
same,glycan array binding signal (z-score),[21],-0.2
same,glycan array binding signal (z-score),Gal(b1-4)GlcNAc6P,-1.05
same,glycan array binding signal (z-score),[22],-0.319
same,glycan array binding signal (z-score),Gal3S6S(b1-4)GlcNAc,0.094
same,glycan array binding signal (z-score),GalNAc(b1-4)GlcNAc6S,-0.111
same,glycan array binding signal (z-score),GalNAc4S6S(b1-4)GlcNAc,-0.058

# — the supplement of paper PMC8728848
